Gal4-VP16 FLuc: counter-screen for ROR gamma inhibitors: Gal4-VP16 reporter | Drosophila S2 Gal4-VP16 UAS-luciferase, luminescence, 20 h | Potency, µM (series often up to 53.6 µM), for the others: at the highest dose activity, negative = inhibition, hits mostly inhibitors | actives 3.5% (n = 310,000) | AID 2546;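 note: Gal4-VP16 expression switched on by copper sulfate through the metallothionein promoter; potency is the fitted concentration of half-maximal effect; % is set by controls: 0 for no effect and ±100 for the full control effect; nearly all actives have a fitted effect of over 50% in size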
CtBP-E1A inh: inhibitors of CtBP/E1A interaction; AlphaScreen GST-E1A/His-CtBP binding, 1536-well; hits give low values; activity change, % (concentration not given with the values); actives 0.49% (n = 340,000); AID 651724; in the data active = activity change below about -65%; inconclusive = mostly about -30% to -63%; note: % is set by controls: 0 for no effect and ±100 for the full control effect
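Steps: dispense buffer (Tris pH 8.0, NaCl 300 mM, TCEP 1 mM, BSA, Tween 20); add 5X protein mix (GST-E1A, His-CtBP, 125 nM each); pin 23 nL compound; 2 h at 37 °C, dark; add 5X beads (50 ug/mL); 1 h; read.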
Six1-Eya2 inh: inhibitors of human Six1/Eya2 interaction | AlphaScreen GST-Six1/His-Eya2 binding, biochemical; hits give low values | activity change, % (test concentration not listed) | actives 0.56% (n = 360,000); in the data active = activity change below about -65%; inconclusive = mostly about -30% to -63%; note: % is set by controls: 0 for no effect and ±100 for the full control effect
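AlphaScreen with GST-Six1 and His-Eya2 (5X mix: 250 nM and 500 nM), glutathione donor and nickel acceptor beads; buffer 50 mM Tris pH 8.0, 300 mM NaCl, 1 mM TCEP; 1 h at 37 C in the dark.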
p53 reactivator: mutant p53 re-activation in reporter cells | actives 0.063% (n = 320,000) | H1299 p53-A138V BP100-luciferase reporter, luminescence, 24 h | AID 504706 | Potency, µM (series often up to 92.2 µM), without a hit: top-dose activity change, positive = activation, actives largely listed as activators; note: potency is the fitted concentration of half-maximal effect; % of control where 0% means no effect; nearly all actives have a fitted effect of over 45% in size
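H1299 (p53-null), stable ts p53-A138V + BP100-Luc; 1000 cells/well, Opti-MEM/10% FBS; cpd 4 pt, 1:5; 24 h, 37 deg C, 5% CO2; detection reagent 10 min RT; luminescence.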
RORg inh: ROR gamma (mouse) transcription inhibition; P51450; Drosophila S2 Gal4-RORgamma UAS-luciferase reporter, 20 h; Potency, µM (series often up to 53.6 µM), without a hit: at the top dose activity change, negative = inhibition, most hits filed as inhibitors; actives 5.4% (n = 310,000); note: potency is the fitted concentration of half-maximal effect; % is set by controls: 0 for no effect and ±100 for the full control effect; nearly all actives have a fitted effect of over 60% in size
Target sequence (P51450 whole entry, looked up, the tested form may be a part): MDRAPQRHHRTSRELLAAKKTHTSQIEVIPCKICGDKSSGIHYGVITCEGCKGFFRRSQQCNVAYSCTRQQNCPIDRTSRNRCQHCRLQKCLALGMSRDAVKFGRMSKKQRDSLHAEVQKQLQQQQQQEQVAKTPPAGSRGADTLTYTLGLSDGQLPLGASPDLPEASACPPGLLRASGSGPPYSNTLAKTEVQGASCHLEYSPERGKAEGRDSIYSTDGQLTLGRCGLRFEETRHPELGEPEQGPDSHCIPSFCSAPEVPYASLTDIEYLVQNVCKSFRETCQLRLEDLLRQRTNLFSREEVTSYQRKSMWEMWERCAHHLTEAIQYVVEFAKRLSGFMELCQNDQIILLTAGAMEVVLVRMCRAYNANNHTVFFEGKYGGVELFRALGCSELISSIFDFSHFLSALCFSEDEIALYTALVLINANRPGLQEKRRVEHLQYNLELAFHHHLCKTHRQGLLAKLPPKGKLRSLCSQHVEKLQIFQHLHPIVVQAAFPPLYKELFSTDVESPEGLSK
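Compounds are pin-transferred onto Drosophila Schneider cells expressing a copper-inducible Gal4–ROR gamma transactivation domain fusion. After 1 hr, copper sulfate is added to 700 uM final; luciferase is read 20 hr later.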
* = called active by the depositor; ? = inconclusive; . = no result shown; [ ] = remark or other dose. The list is not random: actives were taken first. Their share in the collection is about 5.4%. Unless noted, calls come from the whole dose curve; as a rule, active = well fitted curve in the direction sought with a large enough effect; inconclusive = small, poorly fitted or top-dose-only effect, or another doubt; inactive = no such curve, though single readings can be large; an effect the other way counts as inactive or inconclusive.

SMILES	Gal4-VP16 FLuc	CtBP-E1A inh	Six1-Eya2 inh	p53 reactivator	RORg inh
Cc1cc(/C=N/NC(=O)c2ccncc2)c(C)n1-c1ccccc1	?	-17	-17	?	10µM*
Cc1ccc2c(C)nc(SC(C(=O)c3ccccc3)c3ccccc3)nc2c1 (stereo not drawn)	20µM*	9	2	-13%	?
N#Cc1cn(N2CCCCC2)c(=O)[nH]c1=O	-6%	6	15	3%	9%
CC(/C=N/n1c(-c2ccc(C)cc2)n[nH]c1=S)=C\c1ccco1	2.8µM*	-14	-10	4%	2.8µM*
CC(C)(CNC(=O)c1ccccc1NS(C)(=O)=O)N1CCCCC1	14%	6	5	4%	-16%
Cc1cc2nc(-c3cccc(Cl)c3)c(Cc3ccsc3)n2c(C)c1Br	.	1	-3	.	.
CSc1cccc(NC(=S)N2CCCN(Cc3cccc(Cl)c3)C2)c1	?	-19	-11	13%	10µM*
COc1cc(-c2nc3cnccn3c2Nc2ccc(C)cc2)ccc1O	-30%	0	3	0%	-34%
Cc1ccc(NC(=O)CSc2ncnc3ccccc23)cc1S(=O)(=O)N1CCCCCC1	?	2	1	-2%	?
COc1cccc(NC(=O)c2ccc3nc(C)sc3c2)c1	4%	.	20	-16%	?
Cc1[nH]n(-c2ccccc2)c(=O)c1N=Nc1cccc(S(=O)(=O)N2CCOCC2)c1	?	0	-15	-5%	7.9µM*
CN(CC(=O)NCCCc1ccccc1)S(=O)(=O)c1ccc(Br)cc1	-3%	5	8	-48%	?
Clc1ccc(/C=N/N2CCN(Cc3ccccc3)CC2)cc1	0%	.	-20	?	31%
O=C(O)c1ccc(-c2sc(Nc3ccccc3)n[n+]2-c2ccc(F)cc2)cc1	4%	3	4	.	-9%
COc1cc(/C=N/Nc2nc(=O)[nH]nc2C)ccc1O	-13%	?	-26	6%	11µM*
NC(=S)NN=C1c2ccccc2-c2ccccc21	4µM*	.	?	-2%	1.3µM*
Nc1cccc2c1C(=O)N(C(=O)/C=C/c1ccc(F)cc1)C2=O	-2%	-65*	-10	?	13µM*
Cc1ccc(/C=N/NC(=O)c2cccs2)o1	?	1	16	?	?
COc1ccccc1NC(=S)NCc1ccc(F)cc1	?	-4	-24	.	32µM*
O=C(Nc1ccc(F)cc1)c1cc(S(=O)(=O)Nc2ccc(F)cc2)cs1	-20%	-1	12	-4%	?
CC(=O)Nc1ccc(S(=O)(=O)N2CCC3(CC2)CC(=O)c2ccccc2O3)cc1	.	-15	-2	-17%	.
Cc1ccc(C(=O)N(CCCN(C)C)c2nc3ccc(Cl)cc3s2)cc1C	18µM*	-22	-25	7%	10µM*
Cc1c(O)ccc(/C=N/Nc2ncccc2[N+](=O)[O-])c1O	?	?	?	-2%	10µM*
O=C1C2C3CCC(C3)C2C(=O)N1Cc1ccccc1 (stereo not drawn)	-1%	0	8	3%	-15%
Cc1c(N2C(=O)c3cccc4cccc(c34)C2=O)cnn1C	-5%	-11	0	-5%	-9%
SMILES	Gal4-VP16 FLuc	CtBP-E1A inh	Six1-Eya2 inh	p53 reactivator	RORg inh
Cn1c(/C(C#N)=C(\O)c2ccc(Cl)s2)nc2ccccc21	4.5µM*	.	3	?	2µM*
COc1cccc(Cn2c(=O)c(-c3cn(C)c4ccccc34)nc3cnc(N4CCOCC4)nc32)c1	2%	.	.	.	6%
CCn1c(-c2cc(-c3ccc(C)cc3)nc3ccccc23)n[nH]c1=S	-19%	-1	-9	0%	1.1µM*
CC(=O)N/N=C/C1=CCC2CC1C2(C)C (stereo not drawn)	-3%	-18	-1	-2%	-27%
C=C(CCC(=O)c1ccccc1)C(=O)c1ccccc1	11µM*	-4	3	-27%	13µM*
CN(C)c1ccc(C(=C2C=CC(=[N+](C)C)C=C2)c2c(O)c(S(=O)(=O)[O-])cc3cc(S(=O)(=O)O)ccc23)cc1	8.9µM*	.	.	.	8.9µM*
C/C(=N\NC(=O)c1cccnc1)c1cc2ccccc2o1	-14%	-6	-7	-1%	-33%
COc1cccc(-c2nnc(-c3ccc4ccccc4c3)o2)c1	.	10	12	.	.
Cc1ccccc1-c1cc(Nc2ccc(F)cc2)ncn1	16%	.	.	.	11%
CCCCCCCC/C=C\CCCCCCCC(=O)OC[C@@H](O)COP(=O)(O)O	-4%	.	.	.	4%
CCOC(=O)c1ccc(NC(=O)c2nc[nH]c2C(=O)N2CCN(c3ccccc3)CC2)cc1	?	-1	1	0%	?
O=C(N/N=C/c1cn(-c2cccs2)nc1-c1ccccc1)c1ccc(O)cc1	18µM*	1	-3	26%	?
COc1ccc(/C=N/NC(=O)c2c(Br)cnn2C)c2ccccc12	2.8µM*	0	-4	6%	20µM*
CC(C)(C)c1ccc(C(=O)N2CCNCC2)cc1	-2%	-2	9	13%	-23%
c1ccc(OCCn2c(-c3ccco3)nc3ccccc32)cc1	1%	-6	-10	11%	11µM*
CCCn1nc(C(=O)Nc2nc3ccccc3[nH]2)c2ccccc2c1=O	20µM*	-13	-6	-15%	13µM*
O=C(CSC(=S)N1CCCC1)NCCc1ccccc1	.	0	2	2%	.
CN1CC(=O)NC1=NC(=O)c1ccc(Cl)c(S(=O)(=O)N2CCCCCC2)c1	16µM*	-2	-8	-1%	3.5µM*
COc1ccc(C(=O)Nc2ccccc2NC(=O)c2ccc(OC)cc2)cc1	.	.	0	.	.
O=c1[nH]c(=S)[nH]c2c1C(c1ccc(Cl)cc1)OC(CCc1ccccc1)C2 (stereo not drawn)	.	2	-11	.	.
COc1ccc(N2C(=S)N=C(Nc3cccc(C)c3)C23CCCCC3)cc1	6.3µM*	7	5	-10%	2.2µM*
CCc1ccccc1NC(=S)N(CCN1CCCCC1)Cc1ccco1	-7%	5	-2	3%	11µM*
Cn1c(COc2ccccc2Br)nc2ccccc21	?	.	5	0%	13µM*
CC(C)(C)c1nc(Sc2ccc([N+](=O)[O-])cn2)n[nH]1	-17%	8	3	14%	-9%
CC(C)NC(=O)N1CCC2(CC1)CCN(C(=O)c1csnn1)CC2	9%	.	.	.	1%
CC(=O)Oc1ccc(N(C(C)=O)S(=O)(=O)c2ccc(C)c([N+](=O)[O-])c2)cc1	11%	12	?	2%	1%[10 µM]
COc1ccccc1Nc1nc(N)nc(CN2CCC(Cc3ccccc3)CC2)n1	?	-22	-6	-15%	8.9µM*

Compound activity as filed in PubChem.
